High-throughput results deposited in PubChem BioAssay by National Center for Advancing Translational Sciences (NCATS).
In the library only some 19% were active in any assay of this set; here they are far more common.
MCF10A rerep: induces DNA re-replication in MCF 10a normal breast cells. Potency, µM (top dose mostly 46.1 µM), without a hit: at the highest dose activity, positive = re-replication, most hits filed as activators. MCF 10A DNA re-replication, Hoechst nuclear intensity, 48 h. 350,000 tested, 2.9% active; also: potency is read from the fitted curve at half-maximal effect; % of control where 0% means no effect; nearly all actives have a fitted effect of over 50% in size
IL-1B inflam inh: inhibitors of inflammasome signaling (IL-1 beta secretion); THP-1 LPS/ATP IL-1B secretion, AlphaLISA, 16 h; stronger effect = lower value; activity change, % at 57.5 µM; 360,000 tested, 4.7% active; AID 743279; in the data active = activity change below about -50%; inconclusive = mostly about -30% to -49%; also: % is scaled to controls: 0 for no effect and ±100 for the full control effect
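THP-1 cells pretreated 1 hr with compounds (up to 57.5 uM final), then stimulated with LPS (250 ng/mL final) plus ATP (1.25 mM final); secreted IL-1B measured by AlphaLISA after 16 hr, decreased signal indicating inhibition.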
TDP1 cell CPT: growth inhibition of DT40 Tdp1-/-;hTDP1 cells with camptothecin (screen for TDP1 inhibitors); Potency, µM (highest dose often 46.2 µM), for inactives: at the highest dose activity change, negative = growth inhibition, hits mostly inhibitors; chicken DT40 Tdp1-/-;hTDP1 cells + 20 nM CPT, ATP luminescence, 48 h; 420,000 tested, 12% active; also: potency is read from the fitted curve at half-maximal effect; % is scaled to controls: 0 for no effect and ±100 for the full control effect; nearly all actives have a fitted effect of over 55% in size
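Cell growth measured by CellTiter-Glo luminescence after a minimum 48 h, 37 C compound exposure with 20 nM CPT in Tdp1-knockout DT40 cells stably expressing hTDP1, seeded 400/well; qHTS titration format.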
SW480 rereplic: induces DNA re-replication in SW480 colon adenocarcinoma cells | SW480 DNA re-replication, Hoechst DNA content imaging, 48 h | 340,000 tested, 1.8% active | Potency, µM (titrated, usually from 46.1 µM), for the others: top-dose re-replication activation, actives largely listed as activators; also: potency is read from the fitted curve at half-maximal effect; % of control where 0% means no effect; nearly all actives have a fitted effect of over 55% in size
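Hoechst fluorescence of nuclei (405 nm excitation, 500-530 nm emission) measured by plate-scanning imager after 48 hr compound exposure at 37 C; re-replication scored as increased number of nuclei with elevated intensity.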
DT40 TDP1 no CPT: qHTS for Inhibitors of human tyrosyl-DNA phosphodiesterase 1 (TDP1): qHTS in cells in absence of CPT; DT40 Tdp1-/- hTDP1 cells, no CPT, ATP luminescence, 48 h; Potency, µM (series often up to 46.2 µM), inactives show top-dose activity change, negative = growth inhibition, usual class: inhibitors; 420,000 tested, 15% active; AID 686978, 2013; also: potency is read from the fitted curve at half-maximal effect; % is scaled to controls: 0 for no effect and ±100 for the full control effect; nearly all actives have a fitted effect of over 55% in size
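Readout: luminescence from CellTiter-Glo after 30 min in the dark at RT. Cells: DT40 Tdp1-/- with stable hTDP1, 400/well. Exposure: compounds alone, ≥48 hr, 37 °C.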
BCR signal inh: blocks chronic active B-cell receptor signaling. ABC-DLBCL IkBa-CBG/CBR reporter, luminescence ratio, 4 h. Potency, µM (series often up to 46.1 µM), for the others: top-dose activity change, negative = inhibition, most hits filed as inhibitors. 340,000 tested, 0.05% active. AID 493014; active = well fitted inhibition curve with a large enough effect in the signal ratio, with a control signal flat, not every such curve was filed as active; inconclusive = small, poorly fitted or top-dose-only effect, or effect the other way, or a change in a side signal; the % refers to the signal ratio;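 also: potency is read from the fitted curve at half-maximal effect; plate controls were basal doxycycline-induced cells for no effect and cells given 10 µM MG132 for full effect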
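Compounds up to 46 uM were incubated four hours with TMD8 cells whose green CBG68 luciferase is fused to IkappaBalpha; red CBR luminescence normalised the signal, and concentration-effect curves were fitted to fusion, red and ratio data.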
Starred values were filed as active, the others as inactive; ! = a repeat was not active; [ ] = remark or other dose. Unless noted, calls follow the shape of the dose curve; as a rule, active = well fitted curve in the direction sought with a large enough effect; inconclusive = small, poorly fitted or top-dose-only effect, or another doubt; inactive = no such curve, though single readings can be large; an effect the other way counts as inactive or inconclusive.

How did COc1ccc2oc3cc(C)[n+]([O-])c(-c4ccc(C)cc4)c3c2c1 do in these assays?
MCF10A rerep: 15.7%; IL-1B inflam inh: -22.8; TDP1 cell CPT: inconclusive; SW480 rereplic: inconclusive; DT40 TDP1 no CPT: 0.206µM*; BCR signal inh: -5.3%

What do the screens show for `O=C(COC(=O)CCNS(=O)(=O)c1ccc(Cl)cc1)Nc1ccccc1OC(F)F`?
MCF10A rerep: 1.6%; IL-1B inflam inh: 5.5; TDP1 cell CPT: 0.8%; SW480 rereplic: 2.9%; DT40 TDP1 no CPT: -0.9%; BCR signal inh: 6.4%

Results for O=C(NC(=S)Nc1cccc(S(=O)(=O)NC2=NCCC2)c1)c1cc(-c2ccco2)nc2ccccc12 ?
MCF10A rerep: inconclusive; IL-1B inflam inh: 45.9; TDP1 cell CPT: 4.61µM*; SW480 rereplic: 9.2µM*; DT40 TDP1 no CPT: 3.66µM*; BCR signal inh: inconclusive

Results for CCOCCn1ccc2c(OCC(=O)NCc3ccccc3)cccc2c1=O ?
MCF10A rerep: -3.0%; IL-1B inflam inh: 0.3; TDP1 cell CPT: -14.0%; SW480 rereplic: 1.7%; DT40 TDP1 no CPT: -15.1%; BCR signal inh: -2.2%

Results for COc1ccc(CC(=O)Nc2ccc(S(=O)(=O)N3CCN(C)CC3)cc2)cc1 ?
MCF10A rerep: 4.9%; IL-1B inflam inh: -21.5; TDP1 cell CPT: -4.0%; SW480 rereplic: 0.2%; DT40 TDP1 no CPT: -21.9%; BCR signal inh: -0.7%

How did O=C(NCc1cc(C(F)(F)F)cc(C(F)(F)F)c1)c1cc(-c2cc(F)ccc2OCC2CCCO2)n[nH]1 (stereo not given) do in these assays?
IL-1B inflam inh: 13.0; TDP1 cell CPT: -14.8%; DT40 TDP1 no CPT: 5.1%

Results for Cc1ccc(N2C(=O)C3C4C=CC(CNC(=S)N5CCN(c6ccccc6)CC5)(O4)C3C2=O)cc1 (stereo not given) ?
MCF10A rerep: inconclusive; IL-1B inflam inh: 11.4; TDP1 cell CPT: 18.4µM*; SW480 rereplic: 80.8%; DT40 TDP1 no CPT: 18.4µM*; BCR signal inh: -8.7%

What do the screens show for `CC1(Cc2ccc(Cl)cc2)C(=O)Nc2ccc(-c3cccnc3)cc21` (stereo not given)?
IL-1B inflam inh: 36.0; TDP1 cell CPT: 13µM*; DT40 TDP1 no CPT: 11.6µM*

What do the screens show for `CN(C)S(=O)(=O)Oc1cccc(C(=O)Nc2ccc(Cl)cc2)c1`?
MCF10A rerep: inconclusive; IL-1B inflam inh: -62.9*; TDP1 cell CPT: 8.2µM*; SW480 rereplic: -4.5%; DT40 TDP1 no CPT: 11.6µM*; BCR signal inh: inconclusive

Results for CC(C)OCCCNC(=O)c1c(N)n(/N=C/c2ccccn2)c2nc3ccccc3nc12 ?
MCF10A rerep: 4.11µM*; IL-1B inflam inh: -9.8; TDP1 cell CPT: inconclusive; SW480 rereplic: 20.6µM*; DT40 TDP1 no CPT: 23.1µM*; BCR signal inh: 5.6%

What do the screens show for `CC(=O)N1CCOc2ccc(S(=O)(=O)N3CCC(C(=O)NCc4ccc(Cl)cc4)CC3)cc21`?
IL-1B inflam inh: 0.4; TDP1 cell CPT: inconclusive; DT40 TDP1 no CPT: inconclusive

How did CC1=NOC(=O)/C1=C/c1ccc(O)cc1 do in these assays?
MCF10A rerep: inconclusive; IL-1B inflam inh: -4.3; TDP1 cell CPT: inconclusive; SW480 rereplic: inconclusive; DT40 TDP1 no CPT: inconclusive; BCR signal inh: -1.8%

How did Cc1cccc(N2CCN(C(=O)CCCn3c(=O)[nH]c4ccsc4c3=O)CC2)c1C do in these assays?
TDP1 cell CPT: 20.6µM*; DT40 TDP1 no CPT: inconclusive

What do the screens show for `COc1ccc(N2C(=O)CC(N(C)CCc3ccc(OC)c(OC)c3)C2=O)cc1` (stereo not given)?
MCF10A rerep: -8.1%; IL-1B inflam inh: 17.8; TDP1 cell CPT: 0.1%; SW480 rereplic: -0.2%; DT40 TDP1 no CPT: -4.6%; BCR signal inh: 9.2%

What do the screens show for `COc1ccc(Cc2nnc(N/N=C/c3ccc(O)cc3)[nH]c2=O)cc1OC`?
MCF10A rerep: 8.2µM*; IL-1B inflam inh: -130.1*; TDP1 cell CPT: 1.03µM*; SW480 rereplic: inconclusive; DT40 TDP1 no CPT: 0.651µM*; BCR signal inh: inconclusive

How did Cc1ccc(C(=O)N[C@@H](Cc2ccccc2)C(=O)N2CCC3(CC2)NCCc2[nH]cnc23)cc1C do in these assays?
MCF10A rerep: -5.7%; IL-1B inflam inh: 2.6; TDP1 cell CPT: inconclusive; SW480 rereplic: -5.8%; DT40 TDP1 no CPT: inconclusive; BCR signal inh: 7.0%

How did O=C(Nc1cccc2ccccc12)OC1C=CS(=O)(=O)C1 (stereo not given) do in these assays?
MCF10A rerep: inconclusive; TDP1 cell CPT: inconclusive; SW480 rereplic: 26.5%; DT40 TDP1 no CPT: 20.6µM*; BCR signal inh: -5.3%

How did CCOc1cc(CNc2ncnc3nc[nH]c23)ccc1OC do in these assays?
MCF10A rerep: inconclusive; IL-1B inflam inh: 39.7; TDP1 cell CPT: inconclusive; SW480 rereplic: -2.3%; DT40 TDP1 no CPT: 25.9µM*; BCR signal inh: -7.3%

How did C[C@@H](c1ccccc1)N1C[C@H](COCc2ccccc2)Oc2cc(N3CCC[C@H]3CO)ccc2S1(=O)=O do in these assays?
IL-1B inflam inh: -11.8; TDP1 cell CPT: inconclusive; DT40 TDP1 no CPT: inconclusive

What do the screens show for `CC1=C(C(=O)O)N2C(=O)C(NC(=O)C(N)c3ccc(O)cc3)C2SC1` (stereo not given)?
TDP1 cell CPT: 6.5%; DT40 TDP1 no CPT: -9.8%

Results for Cc1cc(C(=O)NCCN2Cc3ccccc3OC(c3ccccc3F)C2)no1 (stereo not given) ?
TDP1 cell CPT: -4.0%[9.04 µM]; DT40 TDP1 no CPT: -10.0%

How did NC(=NCc1ccc(Cl)cc1Cl)NC(=O)c1nc(Cl)c(N)nc1N do in these assays?
TDP1 cell CPT: 6.23µM*; DT40 TDP1 no CPT: 4.41µM*

What do the screens show for `COC(=O)c1ccc(NC(=O)COc2ccc(N(C)S(=O)(=O)c3ccc(C)cc3)cc2)cc1`?
MCF10A rerep: 18.4µM*; IL-1B inflam inh: 7.0; TDP1 cell CPT: 16.4µM*; SW480 rereplic: -5.0%; DT40 TDP1 no CPT: inconclusive; BCR signal inh: 0.9%

What do the screens show for `O=C(c1ccccc1)N1CCC(=O)N(C(CO)Cc2ccccc2)CC1` (stereo not given)?
MCF10A rerep: 1.6%; IL-1B inflam inh: -8.0; TDP1 cell CPT: -7.5%; SW480 rereplic: 1.9%; DT40 TDP1 no CPT: -8.7%

What do the screens show for `CCc1nnc(NS(=O)(=O)c2ccc(N/C=C\C(=O)c3ccc4ccccc4c3)cc2)s1`?
MCF10A rerep: 23.1µM*; IL-1B inflam inh: 15.9; TDP1 cell CPT: inconclusive; SW480 rereplic: 14.5%; DT40 TDP1 no CPT: inconclusive; BCR signal inh: inconclusive
